Results filed as inconclusive are left out. The source made the active and inactive calls. Calls come from the whole dose curve; as a rule, active = well fitted inhibition curve with a large enough effect; inconclusive = small, poorly fitted or top-dose-only effect; inactive = no such curve, though single readings can be large or run the other way.
These compounds were tested against Polyunsaturated fatty acid lipoxygenase ALOX15B (Homo sapiens) (UniProt O15296) (assay: Confirmation qHTS Assay for Inhibitors of 15-hLO-2 (15-human lipoxygenase 2)). Details: purified 15hLO-2, xylenol orange hydroperoxide absorbance; series mostly up to 57.1 µM; activity change, negative = inhibition: at the top concentration.
Chain of Polyunsaturated fatty acid lipoxygenase ALOX15B (Homo sapiens) (O15296 whole entry, looked up): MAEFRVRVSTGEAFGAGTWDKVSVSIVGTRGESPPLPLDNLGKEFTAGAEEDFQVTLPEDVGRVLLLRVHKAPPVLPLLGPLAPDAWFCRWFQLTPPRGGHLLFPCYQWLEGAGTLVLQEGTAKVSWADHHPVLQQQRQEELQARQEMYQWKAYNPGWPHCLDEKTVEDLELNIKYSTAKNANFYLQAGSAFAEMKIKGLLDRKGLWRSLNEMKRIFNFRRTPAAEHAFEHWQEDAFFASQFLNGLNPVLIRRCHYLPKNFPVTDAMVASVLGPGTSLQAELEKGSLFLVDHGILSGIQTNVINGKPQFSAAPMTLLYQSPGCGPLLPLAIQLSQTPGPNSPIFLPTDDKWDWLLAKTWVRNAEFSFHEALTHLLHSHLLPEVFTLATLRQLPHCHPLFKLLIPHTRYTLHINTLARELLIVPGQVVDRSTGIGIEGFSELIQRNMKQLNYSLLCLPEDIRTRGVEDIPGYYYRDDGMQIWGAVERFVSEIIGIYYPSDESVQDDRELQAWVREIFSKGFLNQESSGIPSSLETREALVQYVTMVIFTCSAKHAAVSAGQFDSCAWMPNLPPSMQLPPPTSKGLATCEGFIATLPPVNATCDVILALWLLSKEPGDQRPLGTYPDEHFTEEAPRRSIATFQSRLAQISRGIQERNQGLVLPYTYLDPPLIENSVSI
Procedure: Human lipoxygenase 15hLO-2 is a member of the closely related lipoxygenase family of enzymes which catalyze the site-specific oxidation of arachidonic acid to various hormone precursor molecules and as such is a candidate for drug development in a variety of disease areas, such as cancer and inflammation. Inhibition of 15hLO-2 activity was screened by utilizing arachidonic acid as a substrate. The extent of hydroperoxide product formation was measured by a secondary chromogenic reaction in which xylenol orange (XO, Sigma-Aldrich, cat. number 39,818-7) reacts with the ferric ions produced from the reaction between the hydroperoxide and ferrous ions. The Fe(III)-XO complex is characterized with red-shifted absorbance at 560 nm. A purified preparation of human 15hLO-2 was supplied by Professor Ted Holman, University of California, Santa Cruz. NIH Molecular Libraries Screening Centers Network [MLSCN] NIH Chemical Genomics Center [NCGC] MLSCN Grant: MH081283-01A1 PI Name: Holman, T.R., University of California, Santa Cruz
Assay Protocol: Buffer: 25 mM Hepes pH 7.5, 0.01% Triton X-100. Reagents/Controls: Buffer in columns 3 and 4 as negative control (no enzyme). Substrate solution: 45 uM arachidonic acid (Sigma-Aldrich, St. Louis, MO) final concentration dispensed throughout the plate. Enzyme: 50 nM 15hLO-2 final concentration in columns 1, 2, 5-48. Column 1 is neutral (100% activity). Column 2 contained pin-transferred titration of NDGA (nordihidroguaiaretic acid, Sigma-Aldrich, N 5023, top concentration 10 mM in DMSO, then 1:2 dilution in duplicate). (Dilution factor: 23 nL into 4 uL.) Chromogenic detection reagent (divalent iron/xylenol orange, Fe-XO): 200 uM xylenol orange plus 300 uM ferrous ammonium sulfate prepared freshly in 50 mM sulfuric acid. Assay Steps: Three uL of enzyme were dispensed to 1536-well Greiner black clear bottom plates. Compounds and controls (23 nL) were transferred via Kalypsys PinTool. The plates were incubated for 15 min at room temperature, and then 1 uL of substrate solution was added to start the reaction. After room temperature incubation for 90 minutes, 4 uL of Fe-XO solution was added to each well followed by a short spin (1000 rpm, 15 sec) and the plates were then incubated for 30 min. The absorbance at 405 and 573 nm were measured using ViewLux (Perkin-Elmer) High-throughput CCD imager and absorbance protocol settings. The 573-to-405 absorbance ratio was used to compute reaction progress.

SMILES | activity change, negative = inhibition | Potency
O=C(Nc1nc2n(n1)C(c1ccccc1)CC(c1ccc(Cl)cc1)N2)c1ccco1 (stereo not given) | 20.6% (inactive) | 
CCOC(=O)c1ccc(N2CSC3=C(C#N)C(c4ccc(OC)cc4OC)CC(=O)N3C2)cc1 (stereo not given) | -12% (inactive) | 
CC1=NOC(=O)/C1=C\c1ccc(-c2cccc(Cl)c2)o1 |  | 4.47 µM (active)
CCCC(=O)NC(c1ccco1)c1cc(Cl)c2cccnc2c1O (stereo not given) | 9.81% (inactive) | 
c1csc(C2Nc3cccc4cccc(c34)N2)c1 |  | 12.6 µM (active)
Cc1cccc(NC(=O)CSC(N)=O)c1C | -20.6% (inactive) | 
Nc1cc(-c2ccncc2)c[nH]c1=O | -15.4% (inactive) | 
CCCCn1c(Cc2ccccc2)n[nH]c1=S | -28.7% (inactive) | 
O=C(CC1C(=O)N(c2ccc(Cl)cc2)C(=S)N1CCc1ccncc1)Nc1ccc(F)cc1 (stereo not given) | 5.96% (inactive) | 
Cc1ccc(-c2ccc(/C=C3\C(=O)ON=C3c3ccccc3)o2)c([N+](=O)[O-])c1 |  | 3.16 µM (active)
CCOc1ccc(NS(=O)(=O)c2ccc3[nH]cc(C(=O)N(CC)CC)c(=O)c3c2)cc1 | -2.5% (inactive) | 
O=C(C1=C(O)C(=O)N(Cc2ccco2)C1c1cccnc1)c1cc2ccccc2o1 (stereo not given) | 8.4% (inactive) | 
CCC(=O)N(Cc1cc(=O)[nH]c2ccccc12)C1CCCCC1 | -23.5% (inactive) | 
Clc1ccc(NNc2ccnc3cc(Cl)ccc23)cc1 | -13.6% (inactive) | 
Cc1noc(C)c1-c1nc(N(C)Cc2ccco2)c2ccccc2n1 | -11% (inactive) | 
Cc1csc(-c2coc3cc(O)cc(C)c3c2=O)n1 | -3.97% (inactive) | 
CN(C)CCC(=O)c1ccc(Cl)cc1 | -28.3% (inactive) | 
COc1ccccc1-n1c(SCC(=O)Nc2ccc(C)cc2)nc(O)cc1=O | 0.145% (inactive) | 
CC(=O)NCCNc1ncncc1-c1ccc(N(C)C)cc1 | -18.4% (inactive) | 
Cc1ccc(C)c(NC(=S)NNC(=O)c2csc3c2CCC(C)C3)c1 (stereo not given) | -44.7% (inactive) | 

SMILES | activity change, negative = inhibition | Potency
O=C(Nc1nnc(-c2ccccc2)o1)c1ccc(Cl)cc1 | 19.4% (inactive) | 
Cc1ccc(OCC(=O)Nc2ccc(N3CCCC3)cc2)cc1C | 3.37% (inactive) | 
CC(=O)[C@@H]1[C@@H]2C(=O)N(Cc3ccccc3)C(=O)[C@@H]2C2c3ccccc3C=CN21 (stereo not given in full) | 4.37% (inactive) | 
COc1ccccc1CNc1ncncc1-c1ccoc1 | -18.2% (inactive) | 
COC(=O)c1ccc(C(=S)N2CCOCC2)cc1 | -23.2% (inactive) | 
O=C1C2C3CCCC3=C3CCCC3C2C(=O)N1c1cccc(Cl)c1 (stereo not given) | -12.9% (inactive) | 
Cc1cc(/C=N/NC(=O)Cn2c3ccccc3c(=O)c3ccccc32)c(C)n1-c1ccccc1 |  | 7.08 µM (active)
COc1ccc(NC(=O)CSc2nc(O)cc(=O)n2-c2ccccc2OC)cc1 | -4.58% (inactive) | 
O=C(c1ccncc1)N1CCC2(CCCN(Cc3nccs3)C2)CC1 | 2.02% (inactive) | 
O=C(Cc1cc(=O)[nH][nH]1)N/N=C/C=C/c1ccccc1 | 14.5% (inactive) | 
Cc1ccc(SCCNC(=S)Nc2ccc(C)c(C)c2)cc1 |  | 25.1 µM (active)
Oc1ccc(CNc2ccccc2)c2cccnc12 | -35.6% (inactive) | 
COc1ccc(C(C[N+](=O)[O-])c2c(-c3ccccc3)cc3ccccn23)c(OC)c1 (stereo not given) | -11% (inactive) | 
COc1cccc(-c2nc(NC3CCNCC3)c3ccccc3n2)c1 | 11.1% (inactive) | 
CCOC(=O)c1c(NC(=O)CN2CCOCC2)sc2c1CCCC2 | -3.97% (inactive) | 
OC1(c2cccc(C(F)(F)F)c2)CCN(c2ncnc3c2[nH]c2ccc(F)cc23)CC1 | -11.8% (inactive) | 
Cc1cc(Nc2nnnn2-c2ccccc2)n(-c2ccc(Cl)cc2)n1 | -4.85% (inactive) | 
COc1ccc(OC)c(NC(=O)NC2(C(F)(F)F)Oc3ccccc3O2)c1 | -24.4% (inactive) | 
O=C(Nc1nnc(-c2ccco2)s1)C1CCCCC1 |  | 1 µM (active)
Cc1c(N/C=C/C(=O)c2cccs2)c(=O)n(-c2ccccc2)n1C | -9.11% (inactive) | 

Reference: PubChem BioAssay AID2537 (National Center for Advancing Translational Sciences (NCATS), 2010)
